Values joined by “and” are separate entries in the source; they are usually repeats but may differ in a detail not shown here. Equal values may be shown once. Screen size: about 5,500 compounds; about 2,000 (36%) were called active. About 18% were inconclusive and are not listed. Cut-off read from the data, not from the text of the source: active = normalized growth mostly below about 0.91 (no sharp cut-off); inconclusive = no clear call, values can overlap the other calls; inactive = mostly above about 0.92. This is one part of the list.
Assay: chemical genetic growth profiling, strain panel (AID 1159580);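 note: tested at 20 µM; growth read once vehicle control cultures reached saturation at 30 °C; 1 = growth at the plate median or of vehicle wells; lower values mean less growth of the strain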
Conditions: S. cerevisiae deletion strains, growth OD
[1] = locus YAL013W, strain DEP1, hits give low values
[2] = locus YBR229C, strain ROT2, hits give low values
[3] = locus YCL061C, strain MRC1, hits give low values
[4] = locus YDL101C, strain DUN1, hits give low values
[5] = locus YDR150W, strain NUM1, hits give low values
[6] = locus YEL061C, strain CIN8, hits give low values
[7] = locus YGR078C, strain PAC10, hits give low values
[8] = locus YHR030C, strain SLT2, hits give low values
[9] = locus YHR087W, strain rtc3, hits give low values
[10] = locus YJR043C, strain POL32, hits give low values
[11] = locus YJR075W, strain HOC1, hits give low values
[12] = locus YLR039C, strain RIC1, hits give low values
[13] = locus YLR058C, strain SHM2 (second series), hits give low values
[14] = locus YLR085C, strain ARP6, hits give low values
[15] = locus YLR262C, strain YPT6, hits give low values
[16] = locus YML094W, strain GIM5, hits give low values
[17] = locus YMR219W, strain ESC1, hits give low values
[18] = locus YMR263W, strain SAP30, hits give low values
[19] = locus YNL153C, strain GIM3, hits give low values
[20] = locus YNL298W, strain CLA4 (second series), hits give low values
[21] = locus YNL322C, strain KRE1, hits give low values
[22] = locus YNR030W, strain Alg12, hits give low values
[23] = locus YPL055C, strain LGE1, hits give low values
[24] = locus YPL241C, strain CIN2, hits give low values
[25] = locus YPR135W, strain CTF4, hits give low values

Measured: normalized growth

OC1(C(F)(F)F)CC(c2ccccc2)=NN1 (centres undefined)
active: [15] 0.809
inactive: [1] 0.974 | [2] 0.968 | [3] 0.978 | [4] 0.987 | locus YDL134C, strain PPH21, hits give low values 0.984 | [5] 0.949 | [6] 1 | [7] 0.972 | [8] 1.08 | [9] 0.967 | locus YJL187C, strain SWE1, hits give low values 1 | [10] 0.991 | [11] 0.915 | [12] 0.843 | [13] 0.961 | [14] 1.03 | [16] 1 | [17] 0.976 | [18] 0.976 | [19] 0.981 | [20] 0.989 | [21] 0.953 | [22] 1 | [23] 0.981 | [24] 1.02 | [25] 0.92

OC1(C(F)(F)F)CC(c2ccc3ccccc3c2)=NN1 (centres undefined)
active: [1] 0.205 | locus YAR019C, strain CDC15, hits give low values 0.155 | locus YBL105C, strain PKC1, hits give low values 0.336 | locus YBR135W, strain CKS1, hits give low values 0.263 | locus YBR136W, strain MEC1, hits give low values 0.339 | locus YBR160W, strain CDC28, hits give low values 0.367 | [2] 0.223 | [3] 0.19 | locus YDL017W, strain CDC7, hits give low values 0.373 | locus YDL028C, strain MPS1, hits give low values 0.402 | [4] 0.215 and 0.164 | locus YDL108W, strain KIN28, hits give low values 0.392 | locus YDL132W, strain cdc53, hits give low values 0.234 | locus YDL214C, strain PRR2, hits give low values 0.224 | locus YDR052C, strain DBF4, hits give low values 0.302 | locus YDR054C, strain cdc34, hits give low values 0.233 | [5] 0.397 | locus YDR226W, strain ADK1, hits give low values 0.278 | locus YDR477W, strain SNF1, hits give low values 0.146 | [6] 0.146 | locus YER123W, strain YCK3, hits give low values 0.181 | locus YER133W, strain GLC7, hits give low values 0.135 | locus YFL009W, strain cdc4, hits give low values 0.17 | locus YFL029C, strain CAK1, hits give low values 0.16 | locus YFR003C, strain YPI1, hits give low values 0.405 | locus YFR019W, strain FAB1, hits give low values 0.376 | locus YFR028C, strain CDC14, hits give low values 0.226 | locus YGR040W, strain KSS1, hits give low values 0.135 | locus YGR052W, strain FMP48, hits give low values 0.15 | [7] 0.213 | locus YGR092W, strain DBF2, hits give low values 0.198 | [8] 0.0763 and 0.104 | locus YHR079C, strain IRE1, hits give low values 0.125 | locus YHR082C, strain KSP1, hits give low values 0.141 | [9] 0.442 | locus YHR205W, strain SCH9, hits give low values 0.138 | locus YIL147C, strain SLN1, hits give low values 0.322 | locus YJL095W, strain BCK1, hits give low values 0.115 | locus YJL128C, strain PBS2, hits give low values 0.386 | locus YJL157C, strain FAR1, hits give low values 0.301 | locus YJR016C, strain ILV3, hits give low values 0.162 | [10] 0.245 | locus YJR066W, strain TOR1 (second series), hits give low values 0.192 | locus YJR066W, strain TOR1, hits give low values 0.125 | [11] 0.298 | locus YKL048C, strain ELM1, hits give low values 0.285 | locus YKL067W, strain YNK1, hits give low values 0.279 | locus YKL101W, strain HSL1, hits give low values 0.251 | locus YKL190W, strain CNB1, hits give low values 0.0734 | locus YKL193C, strain SDS22, hits give low values 0.161 | locus YKL203C, strain TOR2, hits give low values 0.13 | [12] 0.13 | [13] 0.274 | [14] 0.0695 | locus YLR113W, strain HOG1, hits give low values 0.15 | locus YLR133W, strain CKI1, hits give low values 0.27 | [15] 0.12 | locus YLR403W, strain SFP1, hits give low values 0.0326 | locus YML070W, strain DAK1, hits give low values 0.211 | [16] 0.192 | locus YMR001C, strain CDC5, hits give low values 0.151 | locus YMR205C, strain PFK2 (second series), hits give low values 0.218 | [17] 0.258 | [18] 0.298 | locus YMR277W, strain FCP1, hits give low values 0.172 | locus YMR307W, strain GAS1, hits give low values 0.13 | locus YNL006W, strain LST8, hits give low values 0.2 | locus YNL020C, strain ARK1, hits give low values 0.257 | [19] 0.239 | locus YNL161W, strain CBK1, hits give low values 0.211 | locus YNL183C, strain NPR1, hits give low values 0.115 | locus YNL207W, strain RIO2, hits give low values 0.195 | locus YNL222W, strain SSU72, hits give low values 0.225 | [20] 0.0831 | locus YNL307C, strain MCK1 (second series), hits give low values 0.228 | [21] 0.571 | [22] 0.108 | locus YOL006C, strain TOP1, hits give low values 0.1 | locus YOL078W, strain AVO1, hits give low values 0.186 | locus YOL136C, strain PFK27, hits give low values 0.211 | locus YOR061W, strain CKA2, hits give low values 0.43 | locus YOR119C, strain RIO1, hits give low values 0.129 | locus YOR231W, strain MKK1, hits give low values 0.132 | locus YOR329C, strain SCD5, hits give low values 0.203 | locus YPL031C, strain PHO85, hits give low values 0.126 | [23] 0.157 | locus YPL153C, strain RAD53, hits give low values 0.115 | locus YPL204W, strain HRR25, hits give low values 0.13 | locus YPL209C, strain IPL1, hits give low values 0.232 | [24] 0.108 | locus YPL256C, strain CLN2, hits give low values 0.147 | locus YPR025C, strain CCL1, hits give low values 0.248 | locus YPR106W, strain ISR1, hits give low values 0.586 | locus YPR111W, strain DBF20, hits give low values 0.715 | [25] 0.163 | strain NNK1, hits give low values 0.492 | strain TSCII, hits give low values 0.18

Source: PubChem BioAssay AID1159580 (chemical genetic matrix, 2015)
